Assay outcomes deposited in PubChem by National Center for Advancing Translational Sciences (NCATS).
KDM5B inh = inhibitors of human KDM5B histone demethylase. Q9UGL1. KDM5B demethylase, FDH-coupled NADH fluorescence (FDH is formaldehyde dehydrogenase). Potency, µM (titrated, usually from 57.7 µM), actives largely listed as inhibitors. hit rate 2.6% among 220,000. AID 1347165; note: potency is the fitted concentration of half-maximal effect; 0% is about no effect; nearly all actives have a fitted effect of over 70% in size
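Compound dilutions met 200 nM (final) KDM5BΔAP for 10 min at room temperature before substrate addition. The substrate mix held 12.5 µM H3K4me3 with cofactors 25 µM α-ketoglutarate and 50 µM Fe²⁺. NADH signal gain over 30 min defined activity.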
HEK293 viab = counter-screen for SNCA expression inhibitors: cell viability; Potency, µM (top dose mostly 57.1 µM), without a hit: at the highest dose activity change, negative = cytotoxicity, most hits filed as cytotoxic; hit rate 0.12% among 150,000; HEK-293-SNCA-luc viability, GF-AFC fluorescence, 24 h;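 note: potency is the fitted concentration of half-maximal effect; 0% = DMSO-treated cells and -100% = medium-only wells without cells; nearly all actives have a fitted effect of over 30% in size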
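Cytotoxicity counterscreen: after 24 h compound treatment of genome-edited SNCA-luciferase HEK-293 cells, live-cell protease substrate GF-AFC read by fluorescence after 30 min; activity scaled between DMSO (0%) and medium-only (-100%), curves Hill-fitted.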
IP6K1 inh = blocks human inositol hexakisphosphate kinase 1; Q92551; IP6K1 kinase, ADP-Glo luminescence, 2 h; stronger effect = lower value; activity change, % (series mostly up to about 58 µM); hit rate 0.81% among 140,000; AID 1645851; in the data active = activity change below about -25%; note: % is set by controls: 0 for no effect and ±100 for the full control effect
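ADP-Glo luminescence measures ADP made by human IP6K1 during a 2 h RT reaction with ATP/IP6 (mix at 1.3 mM/130 uM); top library doses 57.5 and 19.1 uM final.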
SNCA expr inh = inhibitors of alpha-synuclein (SNCA) gene expression | AID 1671194 | HEK-293 SNCA-luciferase knock-in, luminescence, 24 h | Potency, µM (doses to about 57.2 µM), without a hit: top-dose activity change, negative = inhibition, most hits filed as inhibitors | hit rate 0.17% among 140,000;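 note: potency is the fitted concentration of half-maximal effect; plate controls were DMSO cells for no effect and cell-free wells for full effect; nearly all actives have a fitted effect of over 45% in size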
The depositor's hits bear a star; ! = a repeat was not active; [ ] = another dose, or the depositor's remark. Only some compounds are listed: those with a hit (about 2.9% of all), similar ones and a draw of the others. Unless noted, calls come from the whole dose curve; as a rule, active = well fitted curve in the direction sought with a large enough effect; inconclusive = small, poorly fitted or top-dose-only effect, or another doubt; inactive = no such curve, though single readings can be large; an effect the other way counts as inactive or inconclusive.

COc1ccccc1C(=O)NC1CCN(c2nnc3ccccn23)CC1 was read as KDM5B inh 28µM*, HEK293 viab -17%, IP6K1 inh 14 and SNCA expr inh -5%.
`CN(C)C[C@@H]1CN(c2ncccn2)C[C@H]1NC(=O)c1ccc(Cl)s1` gave KDM5B inh 28µM*, HEK293 viab -2%, IP6K1 inh 1 and SNCA expr inh -13%.
For Cc1ccc(-c2cn3c(n2)CO[C@@H](CNS(C)(=O)=O)C3)cc1 the results were KDM5B inh 40µM*, HEK293 viab -2%[87.6 µM], IP6K1 inh 3 and SNCA expr inh 35%[87.6 µM].
`CC(C)c1noc(-c2cccn3c(CNC(=O)CCC4CCCC4)nnc23)n1` gave KDM5B inh 16µM*, HEK293 viab -5%, IP6K1 inh 11 and SNCA expr inh -4%.
`O=C1[C@H]2CC[C@H](CN(Cc3ccc(-n4ccnc4)cc3)C2)N1CC1CCC1` gave KDM5B inh 20µM*, HEK293 viab -11%, IP6K1 inh 3 and SNCA expr inh 0%.
`O=C1CCN(Cc2cccnc2)CCCC(C(=O)N2CCN(Cc3ccccc3F)CC2)CCN1` (centres undefined) gave KDM5B inh inactive, HEK293 viab -2%, IP6K1 inh 9 and SNCA expr inh 0%.
Screening COc1ccc(-c2nnc([C@H]3CCN(Cc4ncc[nH]4)C3)o2)cc1 returned KDM5B inh 35µM*, HEK293 viab -7%[87.6 µM], IP6K1 inh 14 and SNCA expr inh 6%[87.6 µM].
For COc1ccc(-c2nc(C(=O)N3CCN(c4ncccn4)CC3)n3ccccc23)cc1 the results were KDM5B inh 32µM*, HEK293 viab -4%, IP6K1 inh 12 and SNCA expr inh 10%.
Screening COC(=O)c1sccc1S(=O)(=O)N1CCN(c2ccc(C(C)=O)cc2)CC1 returned KDM5B inh inactive, HEK293 viab inconclusive, IP6K1 inh 1 and SNCA expr inh 33%.
`Cc1cccc(C(=O)N2CCCCCNC(=O)CC2c2ccccc2)c1` (centres undefined) gave KDM5B inh inactive, HEK293 viab 1%, IP6K1 inh -7 and SNCA expr inh 5%.
Cc1noc2c(-c3ccc4c(ccn4C)c3)cc(-c3cccnc3)nc12 was read as KDM5B inh 32µM*, HEK293 viab -6%[87.6 µM], IP6K1 inh 4 and SNCA expr inh -12%[87.6 µM].
`Cc1ccc(-c2cc(C(=O)O)c3cc(Br)ccc3n2)cc1` gave KDM5B inh inactive.
`O=C(NCC(F)(F)F)c1cc(C2CC2)nc2onc(C3CCNC3)c12` (centres undefined) gave KDM5B inh 89µM*, HEK293 viab 7%, IP6K1 inh 1 and SNCA expr inh inconclusive.
CCOc1ccc(NC(=O)CSC2=Nc3ccccc3C3=NC(CC(=O)NCc4ccco4)C(=O)N23)cc1 (centres undefined) was read as KDM5B inh inconclusive, HEK293 viab 8%, IP6K1 inh 2 and SNCA expr inh -11%.
`COc1cccc(-c2ncc3c(n2)OCCN(Cc2ccc(F)cc2F)C3=O)c1` gave KDM5B inh 35µM*, HEK293 viab -8%[87.6 µM], IP6K1 inh -9 and SNCA expr inh 70%[87.6 µM].
O=C(NC1CCNCC1)c1cc(C2CC2)nc2onc(C3CCNC3)c12 (centres undefined) was read as KDM5B inh 79µM*, HEK293 viab 7%, IP6K1 inh -1 and SNCA expr inh -25%.
`C[C@H]1[C@@H]2[C@@H](O)C([C@H](C)C(=O)NCc3ccccc3)CC[C@@]2(C)CC[C@@H]1NC(=O)C1CCCCC1` (some centres undefined) gave KDM5B inh inactive, HEK293 viab -1%, IP6K1 inh 3 and SNCA expr inh 5%.
`Cn1c(CNC(=O)c2cc3c(s2)CN(C2CC2)C3)nc2ccccc21` gave KDM5B inh 13µM*, HEK293 viab 5%, IP6K1 inh 9 and SNCA expr inh 13%.
`O=C(c1cccc(F)c1)N1CCN(Cc2cc(=O)n3ccsc3n2)CC1` gave KDM5B inh inactive.
`Cc1noc(C)c1-c1cnc2[nH]cc(CC(=O)NCc3cccnc3)c2c1` gave KDM5B inh 35µM*, HEK293 viab 2%[87.6 µM], IP6K1 inh -5 and SNCA expr inh 72%[87.6 µM].
`CC(C)c1ccc(CNC(=O)c2ccc(Cn3ccn4nc5c(c4c3=O)CCCC5)cc2)cc1` gave KDM5B inh 28µM*, HEK293 viab -2%, IP6K1 inh -8 and SNCA expr inh 2%.
`COC[C@@H]1CN(c2cnccn2)C[C@H]1C(=O)NCCCn1cccn1` gave KDM5B inh 20µM*, HEK293 viab 4%, IP6K1 inh 14 and SNCA expr inh -1%.
For COc1ccc(C(=O)N2CCC3(CC2)CC(=O)c2ccccc2O3)cc1 the results were KDM5B inh 32µM*, HEK293 viab -24%, IP6K1 inh 10 and SNCA expr inh -20%.
COCCn1ccc2c(C3=CCOCC3)nc(-c3cccc(C(N)=O)c3)cc21 was read as KDM5B inh 32µM*, HEK293 viab inconclusive, IP6K1 inh 15 and SNCA expr inh 20%[87.6 µM].
CNC(=O)[C@@H]1CN(S(=O)(=O)c2cccc(C#N)c2)C[C@H]1C1CCN(C)CC1 was read as KDM5B inh inactive, HEK293 viab 2%[12.5 µM], IP6K1 inh 11 and SNCA expr inh -1%.
Screening Clc1ccc(N2CCN(Cc3cc4ccccn4n3)CC2)cc1 returned HEK293 viab 1% and SNCA expr inh 6%.
`COc1cccc(NC(=O)c2ccc3c(c2)NC(C)(COc2ccc4[nH]ccc4c2)CO3)c1` (centres undefined) gave KDM5B inh 32µM*, HEK293 viab -29%, IP6K1 inh 3 and SNCA expr inh inconclusive.
Cc1nc2scc(CC(=O)N3CCCC3)n2c(=O)c1-c1cc(C)n(-c2ccccc2F)n1 was read as KDM5B inh inconclusive, HEK293 viab 1%, IP6K1 inh -7 and SNCA expr inh 9%.
`COc1cccc([C@H]2CN(C(=O)c3ccc4cc[nH]c4c3)C[C@@H]2N)c1` gave KDM5B inh 32µM*, HEK293 viab -18%, IP6K1 inh -20 and SNCA expr inh 5%.
Screening CCOC(=O)CCCOc1cccn2c(=O)c(-c3cc(C)n(-c4cccc(C)c4)n3)c(C)nc12 returned KDM5B inh 28µM*, HEK293 viab -8%, IP6K1 inh 19 and SNCA expr inh 7%.
COc1cccc(C(=O)N2CCc3nc(C)nc(-c4ccc(Cl)cc4)c3CC2)c1 was read as KDM5B inh inactive, HEK293 viab 1%, IP6K1 inh -9 and SNCA expr inh 3%.
`O=C(C1CCN(c2nc3ncccc3o2)CC1)N1CCN(c2ncccn2)CC1` gave HEK293 viab -4%, IP6K1 inh 8 and SNCA expr inh -7%.
For COc1cc2c(cc1OC)C(C[C@H]1CN(C(=O)C(C)(C)C)CC[C@H]1CC(=O)O)=NCC2 the results were KDM5B inh inactive, HEK293 viab 2%[87.6 µM], IP6K1 inh 5 and SNCA expr inh -2%[87.6 µM].
`COc1cc(NS(=O)(=O)c2ccc(-c3cnc(C4CC4)o3)cc2)cc(OC)c1OC` gave KDM5B inh inactive.
Screening CN1CC2(CCCN(CC3CC3)C2)c2cc(C(=O)NCCOc3ccccc3)ccc21 (centres undefined) returned KDM5B inh 35µM*, HEK293 viab 4%[87.6 µM], IP6K1 inh -3 and SNCA expr inh -29%[87.6 µM].
For O=C(Nc1ccc(C(F)(F)F)cc1)C1CCN(c2nc3ccccc3o2)CC1 the results were KDM5B inh inactive.
